From PubChem BioAssay
DENV2 CPE: DENV2-induced cell death inhibition; CPE inhibition, % at 9.99 µM; hit rate 1.7% among 350,000; DENV2-infected cells, cytopathic effect rescue, plate reader; in the data active means CPE inhibition above about 20%, passing the limit was not always enough; inconclusive means no clear call, values can overlap the other calls; tested in BHK-21 cells;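 further: 0% = median of neutral control wells and 100% = median of positive control wells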
ERAP1 HTS inh: blocks human ERAP1 aminopeptidase activity | Q9NZ08 | recombinant ERAP1, Leu-AMC fluorescence, 60 min | inhibition, % at 10.7 µM | hit rate 0.15% among 340,000 | AID 652197;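 active means mean replicate inhibition of at least 30%, or all replicates individually reaching that 30% level; inactive means mean below 30% and not every replicate reaching it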;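 further: 0% = neutral control wells and 100% = L-leucinethiol positive control wells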
Target sequence (Q9NZ08 whole entry, looked up): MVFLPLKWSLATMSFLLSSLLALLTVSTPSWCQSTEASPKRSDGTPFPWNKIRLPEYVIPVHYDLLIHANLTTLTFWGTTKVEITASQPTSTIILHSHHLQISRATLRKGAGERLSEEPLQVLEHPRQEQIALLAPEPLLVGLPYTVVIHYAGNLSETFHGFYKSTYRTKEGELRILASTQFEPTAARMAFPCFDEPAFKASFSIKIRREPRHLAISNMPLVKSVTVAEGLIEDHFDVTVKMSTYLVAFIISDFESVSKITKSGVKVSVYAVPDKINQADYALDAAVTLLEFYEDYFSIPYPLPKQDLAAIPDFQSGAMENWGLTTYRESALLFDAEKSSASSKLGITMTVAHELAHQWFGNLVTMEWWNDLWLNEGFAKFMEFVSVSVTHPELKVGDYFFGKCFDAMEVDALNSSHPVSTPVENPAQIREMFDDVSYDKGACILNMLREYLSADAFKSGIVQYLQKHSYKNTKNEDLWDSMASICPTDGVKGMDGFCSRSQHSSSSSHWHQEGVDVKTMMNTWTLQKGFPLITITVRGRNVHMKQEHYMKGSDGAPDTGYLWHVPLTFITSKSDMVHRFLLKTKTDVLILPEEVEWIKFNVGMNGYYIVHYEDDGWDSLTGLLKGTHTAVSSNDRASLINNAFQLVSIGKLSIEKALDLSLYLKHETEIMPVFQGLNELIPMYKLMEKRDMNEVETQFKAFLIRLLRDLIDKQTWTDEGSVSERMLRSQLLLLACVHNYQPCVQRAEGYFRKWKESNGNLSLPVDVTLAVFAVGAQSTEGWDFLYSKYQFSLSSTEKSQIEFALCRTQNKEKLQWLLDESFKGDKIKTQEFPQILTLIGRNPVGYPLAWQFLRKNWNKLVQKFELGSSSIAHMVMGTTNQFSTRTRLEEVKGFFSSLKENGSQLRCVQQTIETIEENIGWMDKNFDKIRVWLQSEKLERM
PDI inh: inhibitors of human protein disulfide isomerase | P07237 | inhibition, % at 10 µM | hit rate 0.052% among 350,000 | AID 588391 | PDI insulin aggregation turbidity, A650, 90 min;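 active means mean inhibition across replicates of 30% or more, whatever share of single replicates reach that level; inconclusive means mean inhibition below 30% while every single replicate reaches 30%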
MLL AF4-AF9 inh: blocks AF4 peptide binding to human AF9. AlphaScreen, biotin-AF4 peptide binding to FLAG-AF9. AID 651704. hit rate 0.47% among 350,000. inhibition, % at 10 µM;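 active means every replicate reaching a set inhibition limit, whatever the replicate mean, cut at about 25% in these data; inconclusive means mean inhibition reaches that limit but some replicates miss it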;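 further: 0% = plate neutral control median and 100% = total signal loss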
ERp5 block: blocks human ERp5 reductase activity on insulin; Q15084; ERp5 insulin aggregation, absorbance 650 nm, 90 min; inhibition, % at 9.99 µM; hit rate 0.05% among 350,000;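 active means mean replicate inhibition above about 25%, with every replicate also reaching it, limit read from the data, passing the limit was not always enough; inconclusive means only one of those two criteria met; inactive means neither criterion met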
Numbers without * were called inactive; ! = not confirmed by another sample. Most compounds without a hit are left out; they make up all but 1.8% or so of the library.

CCNC(=O)[C@H]1[C@H](CO)[C@H]2Cn3c(ccc(C4=CCCCC4)c3=O)[C@@H]1N2CCC(F)(F)F was read as DENV2 CPE -8.4, ERAP1 HTS inh -0.5, MLL AF4-AF9 inh -3.4 and ERp5 block -1.5.
CSc1cccc(NC(=O)CCCNC(=O)c2ccc(Cl)cc2)c1 was read as DENV2 CPE -8.1, ERAP1 HTS inh 51.1*, PDI inh -4.7, MLL AF4-AF9 inh -1.1 and ERp5 block 2.3.
For C[C@@H]1CCCCO[C@H](CN(C)C(=O)Cc2ccccc2)[C@@H](C)CN([C@H](C)CO)C(=O)c2cc(NS(=O)(=O)c3ccc(Cl)cc3)ccc2O1 the results were DENV2 CPE 53.5*, ERAP1 HTS inh 2.4, MLL AF4-AF9 inh -1.3 and ERp5 block -1.5.
Screening N#Cc1cccc(-c2ccc(C3[C@@H]4CN(C(=O)c5cccnc5)C[C@H]3N4)cc2)c1 (stereo partly specified) returned DENV2 CPE 83.6*!.
Screening O=C(CC[C@H]1O[C@@H](n2ccc(=O)[nH]c2=O)[C@H](O)[C@@H]1O)N[C@H](Cc1ccccc1)C(=O)NC1CCCCC1 returned DENV2 CPE -3.9, ERAP1 HTS inh 0.4, MLL AF4-AF9 inh -2.4 and ERp5 block 5.5.
Screening O=C(NCc1ccc(F)cc1)[C@@H]1[C@@H](CO)[C@@H]2Cn3c(cccc3=O)[C@H]1N2Cc1cccnc1 returned DENV2 CPE -2.9, ERAP1 HTS inh -0.9 and MLL AF4-AF9 inh -1.4.
For N#Cc1ccccc1Sc1ccccc1C(=O)OCC(=O)NC12CC3CC(CC(C3)C1)C2 the results were PDI inh -5.9.
Screening Cc1cc2nc(-c3ccccc3)c(CC3CCCCC3)n2c(C)c1Br returned DENV2 CPE -12.4, MLL AF4-AF9 inh 0.0 and ERp5 block -2.5.
Screening Nc1cccc2c(O)cccc12 returned DENV2 CPE 31.5*, ERAP1 HTS inh -3.2, PDI inh 7.3 and ERp5 block 2.1.
For C[C@H](CO)N1C[C@H](C)[C@H](CN(C)Cc2ccncc2)Oc2ccc(NS(=O)(=O)c3ccc(Cl)cc3)cc2CC1=O the results were DENV2 CPE 13.5, ERAP1 HTS inh -0.4, MLL AF4-AF9 inh -0.3 and ERp5 block -6.2.
For CC(C)Oc1ccc(S(=O)(=O)N2CCOCC2)cc1NC(=O)c1cc([N+](=O)[O-])ccc1N1CCOCC1 the results were DENV2 CPE 72.1*, ERAP1 HTS inh 2.6, PDI inh -7.2, MLL AF4-AF9 inh 4.2 and ERp5 block -0.9.
Screening O=C(C1CC1)N1C[C@@H]2N[C@H](C1)C2c1ccc(-c2cccc(F)c2)cc1 (stereo partly specified) returned DENV2 CPE 59.1*!.
Screening CO[C@H]1CN(C)C(=O)c2ccc(NC(=O)C3CC3)cc2OC[C@@H](C)N(C(=O)c2ccccc2F)C[C@@H]1C returned DENV2 CPE 2.0, ERAP1 HTS inh 2.9, MLL AF4-AF9 inh -1.7 and ERp5 block -11.2.
Screening CC(C)=C(NC(=O)c1ccccc1Cl)C(=O)NCCc1nc2ccccc2[nH]1 returned DENV2 CPE 130.0*, ERAP1 HTS inh -7.4, PDI inh 0.8, MLL AF4-AF9 inh -0.4 and ERp5 block -5.1.
CCCNC(=O)C[C@@H]1CC[C@@H]2[C@@H](COc3ccc(NC(=O)C4CCOCC4)cc3C(=O)N2C)O1 was read as DENV2 CPE -2.6, ERAP1 HTS inh 2.1, MLL AF4-AF9 inh -1.7 and ERp5 block -0.3.
COc1ccc(CN2C[C@H](C)[C@H](OC)CN(C)C(=O)c3cc(NC(=O)c4nc5ccccc5s4)ccc3OC[C@@H]2C)cc1 was read as DENV2 CPE 22.0*, ERAP1 HTS inh 0.4, MLL AF4-AF9 inh 4.9 and ERp5 block -7.8.
For CO[C@@H]1CN(C)C(=O)c2ccc(NC(=O)Nc3cccc(F)c3)cc2OC[C@@H](C)N(C(=O)Nc2c(C)noc2C)C[C@H]1C the results were DENV2 CPE 62.9*, ERAP1 HTS inh 1.6, MLL AF4-AF9 inh -0.4 and ERp5 block 0.0.
`COCCNC(=O)C[C@@H]1C=C[C@H](NS(=O)(=O)c2ccc(C)cc2)[C@@H](CO)O1` gave DENV2 CPE -1.6, ERAP1 HTS inh 2.7, MLL AF4-AF9 inh 0.3 and ERp5 block -1.7.
`CO[C@@H]1CN(C)C(=O)c2ccc(NC(=O)Nc3cccc(F)c3)cc2OC[C@@H](C)N(C(C)=O)C[C@H]1C` gave DENV2 CPE 109.2*, MLL AF4-AF9 inh 1.4 and ERp5 block -0.6.
